Bioassay records as filed in PubChem.
Only some compounds are listed: those with a hit (about 3.7% of all), similar ones and a draw of the others.
Tau fluor cs: counter-screen for tau fibril formation inhibitors. AID 1463. hit rate 0.93% among 280,000. tau K18 P301L Alexa594 fluorescence, heparin fibrillization. Potency, µM (doses to about 57.7 µM), without a hit: top-dose activity change, negative = decrease; further: on the % scale 0 is the no-effect control and ±100 the full control effect; nearly all actives have a fitted effect of over 55% in size
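Human K18 P301L tau (15 uM unlabeled plus 0.24 uM Alexa 594-labeled, final) in 100 mM sodium acetate pH 7 was mixed with compound and 20 uM heparin and incubated 6 hr at 37 C.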
Tau FP inhib: inhibitors of human tau fibril formation. K18 P301L tau heparin fibrillization, Alexa594 FP, 6 h. hit rate 0.39% among 280,000. AID 1468. Potency, µM (top dose mostly 57.7 µM), for the others: top-dose activity, negative = inhibition, actives largely listed as inhibitors. P10636; further: on the % scale 0 is the no-effect control and ±100 the full control effect; nearly all actives have a fitted effect of over 55% in size
Target sequence (P10636 561-689 P618L limits assumed): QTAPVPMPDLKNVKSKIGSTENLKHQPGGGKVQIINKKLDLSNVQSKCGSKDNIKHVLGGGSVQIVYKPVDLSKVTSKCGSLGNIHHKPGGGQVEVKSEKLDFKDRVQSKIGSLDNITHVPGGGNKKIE
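Compound effects on tau fibrillization are measured by Alexa 594 fluorescence polarization (ex 555, em 632 nm). K18 P301L tau is used at 15 uM with 0.24 uM labeled tracer, and 20 uM heparin induces aggregation over 6 hr at 37 C.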
HTT aggregate: inhibitors of mutant huntingtin aggregate formation in PC12 cells; hit rate 1.1% among 220,000; PC12 HttQ103-GFP aggregates, Acumen cytometry, 40 h; Potency, µM (doses to about 46.1 µM), without a hit: top-dose activity change, negative = inhibition, actives largely listed as inhibitors; further: on the % scale 0 is the no-effect control and ±100 the full control effect; nearly all actives have a fitted effect of over 60% in size
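Huntingtin Q103 exon 1–GFP aggregates in induced PC12 cells (100 nM tebufenozide) were quantified by cytometry from lysates, with compounds dosed in titration.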
HTT cytoprotect: Huntington cell model cytoprotection by ATP luminescence | PC12 HTT-Q103 induced, cytoprotection, ATP luminescence, 40 h | Potency, µM (series often up to 56.4 µM), for inactives: cytoprotection (ATP increase), most hits filed as activators | hit rate 0.14% among 230,000 | AID 1471; further: % of control where 0% means no effect; nearly all actives have a fitted effect of over 45% in size
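Compounds were screened for protection of PC12 cells against cell death after tebufenozide induction (100 nM final) of mutant Huntingtin exon 1 (Q103) fused to GFP.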
Tau ThT inhib: tau fibrillization inhibition (ThT binding) | hit rate 2.1% among 270,000 | recombinant tau K18 P301L, heparin-induced fibrillization, ThT fluorescence | Potency, µM (titrated, usually from 57.4 µM), for the others: at the top dose activity, negative = inhibition, hits mostly inhibitors; further: on the % scale 0 is the no-effect control and ±100 the full control effect; nearly all actives have a fitted effect of over 55% in size
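ThT emission at 510 nm, taken 1 hr after adding 30 uM dye, quantifies aggregates formed when 20 uM heparin acts on human tau K18 P301L for 6 hr at 37 C.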
* = called active by the depositor; u = inconclusive; x = not tested or not shown; [ ] = another dose, or the depositor's remark. The call rests on the fitted dose curve; in most records, active means well fitted curve in the direction sought with a large enough effect; inconclusive means small, poorly fitted or top-dose-only effect, or another doubt; inactive means no such curve, though single readings can be large; an effect the other way counts as inactive or inconclusive. Potency means the concentration at half of the fitted maximal effect.

SMILES | Tau fluor cs | Tau FP inhib | HTT aggregate | HTT cytoprotect | Tau ThT inhib
CCOC(=O)c1ccc(NC(=O)C(CC)Sc2nc3ncccc3[nH]2)cc1 (stereo not given) | -26.1% | -9.2% | x | x | -2.8%
Cc1nnc(NC(=O)Nc2cccc(Cl)c2)s1 | -22.9% | 0.7% | u | -1.1%[10 µM] | -0.3%
C=CCn1c(NCc2cc(C)ccc2O)nc2ccccc21 | -25.8% | -5.6% | -21.1% | -7.6% | -11.4%
Cc1ccc(S(=O)(=O)N2CN(Cc3ccco3)c3nc4ccccc4nc32)cc1 | -6.8% | -2.7% | 3.8% | 9.4% | -18.8%
Cn1cc([N+](=O)[O-])c(C(=O)Nc2nc(-c3ccc(Cl)cc3)cs2)n1 | 12.6µM*[quencher] | 7.0% | 23.8% | 38.3%[10 µM] | u
O=C(O)CNC(=O)[C@@H](CS)Cc1ccccc1 | x | x | x | 2.5%[40.3 µM] | x
O=C(Nc1ccc(Cl)c(Cl)c1)Nc1nnc(CSc2ccccc2)s1 | -28.5% | 3.55µM* | 2.82µM* | 26.2%[10 µM] | 7.6%
Cc1ccc(-c2nnc(Nc3ccc(O)cc3)c3ccccc23)cc1S(=O)(=O)N1CCCCC1 | 4.47µM*[quencher] | 16.6% | x | x | -1.7%
COC(=O)c1cc(NC(=S)Nc2cc(Cl)cc(Cl)c2)cc(C(=O)OC)c1 | u | 31.6µM* | u | x | -5.4%
O=C(CSc1nnc(-c2ccncc2)o1)c1cccc([N+](=O)[O-])c1 | -22.7% | -1.7% | 22.1% | 4.3%[10 µM] | u
O=C(Nc1ccc(Cl)cc1)c1cc2c(cc1O)[nH]c1ccccc12 | 3.98µM*[quencher] | -0.7% | -36.3%[9.22 µM] | -25.0%[10 µM] | u
O=S(=O)(Nc1ccc(O)c(Sc2nc3ccccc3s2)c1)c1ccc(F)cc1 | u | 8.0% | -20.5% | -3.3%[10 µM] | -15.0%
COc1ccc(NS(=O)(=O)c2ccc(N/N=C/c3ccc(N4CCOCC4)cc3)c([N+](=O)[O-])c2)cc1 | u | u | 2µM* | x | u
Fc1ccc(CSc2nc3ccccc3[nH]2)c2ccccc12 | u | 25.1µM* | u | -50.6% | -23.3%
c1cc2c(cc1C(N1CCNCC1)N1CCNCC1)OCO2 | x | x | x | -7.1%[10 µM] | x
CCN(c1ccc(NS(=O)(=O)c2cc(Cl)ccc2Cl)cc1)C(C)C | u | 20.0% | 10µM* | 1.4%[10 µM] | -17.1%
CCN(CC)S(=O)(=O)c1ccc(C(=O)Nc2nnc(CSC)o2)cc1 | 0.9% | 0.8% | u | -8.3% | 3.2%
CC(=O)N1CCN(c2ccc(Nc3ncnc4c3oc3ccccc34)cc2)CC1 | u | 3.4% | 17.8µM* | -67.7% | 4.47µM*
Cc1cc(C(=O)COc2cccc(-n3cnnn3)c2)c(C)n1-c1ccccc1 | -20.1% | 6.2% | 11.2µM* | -98.1% | -20.3%
O=C(Nc1ccc(OCC(=O)N2CCOCC2)cc1)Nc1cccc(Cl)c1 | u | 9.2% | -10.0%[9.22 µM] | 9.3%[10 µM] | -6.9%
Cc1ccc2nc(SCc3nc(-c4ccc(Cl)cc4)no3)[nH]c2c1 | 10µM*[quencher] | 17.8µM* | x | x | u
CC(C)COc1ccc(-c2nn(-c3ccccc3)cc2C(=O)Nc2nccs2)cc1 | u | 14.1µM* | -31.9% | -2.6% | 14.8%
Cc1cc(N(C)C)ccc1N=Nc1ccc2ncccc2c1 | u | 11.0% | -9.9%[9.22 µM] | -2.0%[10 µM] | 0.501µM*
Cc1oc2cc([N+](=O)[O-])c(O)c([N+](=O)[O-])c2c1C(=O)c1ccc(Cl)cc1 | -23.9% | 1.5% | 13.2%[9.22 µM] | -8.3%[10 µM] | 17.8µM*
COc1ccccc1NC(=O)CSc1ncc2c(n1)-c1cc(Cl)ccc1N(Cc1ccccc1)S2(=O)=O | -27.0% | -5.7% | x | x | -3.3%
SMILES | Tau fluor cs | Tau FP inhib | HTT aggregate | HTT cytoprotect | Tau ThT inhib
COC(=O)CCC(=O)Nc1ccc(N=Nc2ccccc2)cc1 | u | -10.8% | 9.8% | -60.8% | 11.2µM*
CCOC(=O)c1c(C)oc2c1c1c(c3ccccc32)OCN(CCCC(=O)O)C1 | u | 0.4% | -14.2%[9.22 µM] | 25.1%[10 µM] | u
COC(=O)CSc1cnc2ccccc2n1 | -0.5% | 6.3% | 3.6% | -6.8% | -4.3%
CC(NC(=O)c1nn(C)c2c1CSc1ccccc1-2)c1ccccc1 (stereo not given) | -12.8% | -6.5% | x | x | -14.2%
CC(=O)OCC1OC(Oc2cc(OC(C)=O)c3c(=O)cc(-c4ccc(OC(C)=O)c(OC(C)=O)c4)oc3c2)C(OC(C)=O)C(OC(C)=O)C1OC(C)=O (stereo not given) | u | u | x | 12.6%[1.9 µM] | u
CC(N)CN (stereo not given) | x | x | x | 18.7% | x
CCC[C@@H]1O[C@@H]2C[C@@H]3[C@@H]4CCC5=CC(=O)C=C[C@@]5(C)[C@H]4[C@H](O)C[C@@]3(C)[C@@]2(C(=O)CO)O1 | x | x | x | 10.0%[1.9 µM] | x
CCCCOC(=O)c1ccc(NC(=O)/C(C#N)=C/c2ccc(-c3ccccc3)o2)cc1 | -22.6% | -8.4% | x | x | -15.9%
COc1cccc(C2=C(C(C)=O)Sc3nncn3N2C(C)=O)c1 | -15.2% | u | x | x | u
COc1cc(/C=C/c2nc(C#N)c(N3CCN(C)CC3)o2)cc(OC)c1OC | -14.7% | -0.8% | x | x | 2.3%
COC(=O)c1cc2c(-c3ccccc3)cc3ccccn3c-2c1C(=O)OC | u | 10.2% | -27.8% | -9.7% | 15.8µM*
Cc1ccccc1/C=C1\SC(=S)N(/N=C/c2cc([N+](=O)[O-])ccc2O)C1=O | u | -12.9% | -9.3% | -13.6% | 25.1µM*
Nc1c(C(=O)Nc2ccccc2Br)sc2nc(-c3cccs3)ccc12 | 3.16µM*[quencher] | u | x | x | u
CCN1CCN(C(=O)c2ccc3c(c2)N(Cc2c(F)cccc2Cl)C(=O)c2ccccc2S3)CC1 | -8.1% | 3.3% | x | x | -6.7%
CN(CCO)C1=NS(=O)(=O)c2cc([N+](=O)[O-])ccc21 | -1.8% | -2.2% | 6.31µM* | -159.8% | 2.3%
Cc1nn(C)c(C)c1/C=C/C(=O)O | 2.6% | -8.3% | 13.2% | 11.2µM* | 4.0%
COC(=O)c1ccc(Nc2nc(-c3ccc(C)cc3)nc3ccccc23)cc1 | u | 3.55µM* | x | x | -16.7%
COc1ccc(CNC(=O)c2ccccc2C(=O)O)cc1 | 0.1% | 9.5% | 9.8% | x | -3.1%
O=C(O)/C=C/C(=O)c1ccc2c(c1)NC(=O)CO2 | -0.7% | u | -4.3% | 0.199µM* | u
NS(=O)(=O)c1ccc(N/N=C/c2ccc[nH]2)c([N+](=O)[O-])c1 | u | -5.9% | -4.3%[9.22 µM] | -31.8%[10 µM] | 7.94µM*
Cc1cc(C)n2nc(SCc3nnc(SCc4ccccc4Cl)s3)nc2n1 | -7.5% | 4.5% | -22.7% | 13.5%[10 µM] | -13.4%
CCCCC1=CC2=C(c3ccco3)C(=O)C(C)(OC(=O)c3ccc(OC)cc3)C(=O)C2=CN1CCCCO (stereo not given) | -13.2%[11.6 µM] | -3.5%[11.6 µM] | -26.3%[9.22 µM] | -3.0%[10 µM] | u
Cc1[nH]c2ccccc2c1N=Nc1cccc(C(=O)O)c1 | -23.2% | 12.3% | 11.3% | 5.4%[10 µM] | 7.94µM*
CCOc1c2ccc(C(=O)NCc3cc(C(F)(F)F)cc(C(F)(F)F)c3)cc2nn1CCOC | -14.7% | 10.9% | -18.5% | -0.8% | -15.4%
CCCCCCCCC/C=C/CC1CC(=O)OC1=O (stereo not given) | x | x | x | 14.0% | x
CCOP(=O)(OCC)C(C#N)=C1SCN(c2ccc(Cl)cc2)CS1 | -24.5% | u | -13.5% | -0.3%[10 µM] | 2µM*
